Data published in PubChem BioAssay AID431 (Sanford-Burnham Center for Chemical Genomics, 2006).
The whole screen tested about 63,000 compounds, of which about 1,100 (1.7%) were called active.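 How the source made its calls: active means compounds whose percent cytotoxicity in the single-dose primary screen, scaled between solvent and toxic-drug controls, exceeds 50; inactive means the rest.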 The full list was thinned out, with actives kept by preference. Entries with a potency or affinity are not part of this list.

Assay: cytotoxicity in KRAS-transformed pancreatic duct cells, primary screen, cell-based, fluorescence, HTS (AID 431);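 further: 0% = DMSO solvent wells and 100% = doxorubicin-treated wells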
Settings: HPDE-C7K KRASV12 cells, Alamar Blue viability, 48 h; at 10 µM; active compounds read high

SMILES	cytotoxicity
CCOC(=O)c1sc(NC(=O)c2ccc(CC)s2)nc1C	4.6% (inactive)
c1ccc2c(c1)oc1c(NCCN3CCOCC3)ncnc12	-2.7% (inactive)
Cc1cc(-c2csc(N)n2)c(C)n1CCc1ccccc1	99.3% (active)
CCCc1[nH]n(-c2nc3ccccc3s2)c(=O)c1C=NCCN1CCOCC1	24.1% (inactive)
COc1ccc(-c2nnn(CC(=O)c3ccc4c(c3)OCCO4)n2)cc1OC	0.3% (inactive)
CCc1ccc(-n2c(SCC(=O)Nc3cc(C)[nH]n3)nc3[nH]ncc3c2=O)cc1	-4.9% (inactive)
Cc1noc(C)c1CSc1ncnc2ccccc12	18.6% (inactive)
CCSc1nnc(NC(=O)C(Cc2ccccc2)n2cccc2)s1 (stereo not drawn)	-0.8% (inactive)
N#Cc1c(/N=C/N2CCCC2)oc(-c2ccccc2)c1-c1ccccc1	15.9% (inactive)
CC(=O)c1cccc(NC(=O)c2cc(C(C)C)on2)c1	-17.2% (inactive)
C=CCN(CC=C)S(=O)(=O)c1ccc2nsnc2c1	-22.3% (inactive)
COc1cc2nc(CC(C)C)n(NC(=O)c3ccccc3)c(=O)c2cc1OC	-0.2% (inactive)
C=CCn1c(SCC(=O)Nc2cc(C)ccc2C)nnc1-c1cnccn1	-12.5% (inactive)
COc1ccc(CNC(=O)C(C#N)c2nc3ccccc3nc2N2CCN(C)CC2)cc1 (stereo not drawn)	76.5% (active)
CCCC1COC(Cn2cncn2)(c2ccc(C)cc2)O1 (stereo not drawn)	-8.6% (inactive)
O=c1[nH]c2ccc(Cl)cc2c(-c2ccccc2)c1N1CCOCC1	12.4% (inactive)
COc1ccccc1N1CCN(CC(O)COc2cccc3ccccc23)CC1 (stereo not drawn)	51.3% (active)
CCCSCCCNC(=O)Cn1cc2c(n1)CCC(C)C2 (stereo not drawn)	4.6% (inactive)
Cc1cc(C)nc(NCCCc2ccccc2)n1	-12.4% (inactive)
Cc1c(NC(=O)CSc2nnnn2Cc2ccccc2)c(=O)n(-c2ccccc2)n1C	-13.5% (inactive)
Cc1ccc2c(c1)c1ncnc(N3CCOCC3)c1n2C	-7.1% (inactive)

SMILES	cytotoxicity
O=S(=O)(c1ccc(Oc2ccc(S(=O)(=O)N3CCOCC3)cc2)cc1)N1CCOCC1	-9% (inactive)
O=C(NCCN1CCN(c2ccccc2F)CC1)C1c2ccccc2C(=O)N2CCc3ccccc3C12 (stereo not drawn)	-3.5% (inactive)
CCOC(=O)c1ccc(Oc2nc(SC)nc(N(C)C)n2)cc1	-21.1% (inactive)
COc1cc2c(cc1OC)CN(C(=O)CSc1nnc3scc(-c4ccccc4)n13)CC2	1.3% (inactive)
Cc1ccc(-c2cc(C(=O)N3CCN(c4ncccn4)CC3)c3ccccc3n2)cc1	58.8% (active)
CN(CCc1ccccn1)C(=O)CCNC(=O)Cn1cnc2ccccc2c1=O	-9.4% (inactive)
COc1cc2c(cc1OC)C1Cc3ccc(OC)c(OC)c3CN1CC2 (stereo not drawn)	-5% (inactive)
CC(C)(C)c1ccc(C(O)CCCN2CCC(C(O)(c3ccccc3)c3ccccc3)CC2)cc1 (stereo not drawn)	121% (active)
COc1ccc(-c2oc3ncnc(NCCN4CCOCC4)c3c2-c2ccc(OC)cc2)cc1	4% (inactive)
CCn1cc(C(=O)NCc2ccccc2OC)c(=O)c2ccc(C)nc21	-1.4% (inactive)
O=C(CN1CCN(CCOCCO)CC1)N1c2ccccc2Sc2ccc(Cl)cc21	-26% (inactive)
CCOC(=O)c1ccccc1NC(=O)COC	-2.8% (inactive)
COc1ccc(S(=O)(=O)n2nc(OC(=O)c3ccccc3)cc2N)cc1	0% (inactive)
Cc1nnc(SCCn2c(N3CCCC(C)C3)nc3c2c(=O)n(C)c(=O)n3C)s1 (stereo not drawn)	6.4% (inactive)
Nc1c(C(=O)NC2CCCC2)c2nc3ccccc3nc2n1/N=C/c1cccnc1	66.8% (active)
Cc1nc2ccccc2c(=O)n1/N=C/c1c(O)ccc2oc3c(c12)CCCC3	72.1% (active)
Cc1ccc(C)c(N2CCN(C(=O)c3ccc(NS(=O)(=O)c4c(C)noc4C)cc3)CC2)c1	17.4% (inactive)
Cc1onc(-c2c(F)cccc2Cl)c1C(=O)OCC(=O)NCc1ccco1	0.8% (inactive)
c1ccc(CN2CCN(c3nc4ccccc4n4cnnc34)CC2)cc1	1.8% (inactive)
Cc1ccc(N2CC(C(=O)N3CCN(c4ccccc4)CC3)CC2=O)cc1 (stereo not drawn)	30.6% (inactive)
CCOc1ccc(C2=Nn3c(nnc3-c3ccc(OC)cc3)SC2)cc1	40.7% (inactive)

SMILES	cytotoxicity
Cc1cc(Br)c(S(=O)(=O)NCCN2CCOCC2)cc1C	8.4% (inactive)
COc1cc(NS(=O)(=O)c2ccc(NC(=O)C3CCCO3)cc2)nc(OC)n1 (stereo not drawn)	-15.8% (inactive)
Clc1ccc(C2=Nn3c(nnc3-c3n[nH]c4c3CCC4)SC2)cc1	25.9% (inactive)
CC1=C(C(=O)OCC2CCCO2)C(c2ccncc2)C2=C(CCCC2=O)N1 (stereo not drawn)	-3.4% (inactive)
COc1ccc(CN(C(=O)CSc2nnc(-c3ccc(F)cc3)o2)c2ccc(F)cc2)cc1	-9.8% (inactive)
Cc1nc(N2CCN(C(=O)c3ccco3)CC2)c2c3c(sc2n1)CCC3	2.2% (inactive)
Cc1cc(N2C(=O)C(=O)/C(=C(/O)c3ccc(F)cc3)C2c2ccc(Cl)cc2)no1 (stereo not drawn)	37.6% (inactive)
O=C(Nc1ccccc1)c1ccc(S(=O)(=O)NCc2ccco2)cc1	-6.4% (inactive)
COc1ccc(-c2cc(C(F)(F)F)nc(NC3CCCC3)n2)cc1OC	8.8% (inactive)
c1ccc(-c2noc(CN3CCN(C(c4ccccc4)c4ccccc4)CC3)n2)cc1	-6.9% (inactive)
Cc1nc2ccc(C(=O)c3ccccc3)cc2[nH]1	1.1% (inactive)
COC(=O)C1C(=O)C2=C(CC1C)NC(=O)CC2c1ccc(O)c(OC)c1 (stereo not drawn)	-9.5% (inactive)
CC(C)Cc1nc(N2CCOCC2)c(C#N)c2c1CCC2	64.8% (active)
CCCCN(CCCC)S(=O)(=O)c1ccc(C(=O)Nc2nnc(COC)o2)cc1	66.7% (active)
COC(=O)c1ccc(OC(=O)c2ccco2)cc1	-32.6% (inactive)
COc1ccc(Oc2cn[nH]c2-c2ccc(O)cc2O)cc1	24.9% (inactive)
Cc1ccc(-c2nn(C)c(=O)c3ccccc23)cc1CNC(=O)CN1CCOCC1	4.3% (inactive)
COc1ccc(C(=O)OCCN2CCOCC2)cc1OC	-1.7% (inactive)
COc1cc(C(C)=O)ccc1OC(=O)C(C)N1C(=O)c2ccccc2C1=O (stereo not drawn)	-5.8% (inactive)
CCOC(=O)Cc1nnc2c(Nc3ccc(Cl)cc3)nc3nonc3n12	70.2% (active)
CCOC(=O)N1CCC(NC(=O)CNS(=O)(=O)c2ccc(Br)s2)CC1	6.3% (inactive)
